The source of these data is PubChem BioAssay (NCI).

Some test systems named below: NCI-H23 lung; NCI-H226 lung; NCI-H322M lung; HOP-62 NSCLC; NCI-H460 lung; HOP-92 NSCLC; NCI-H522 lung; A549/ATCC NSCLC; 786-0 renal; COLO 205 colon; DU-145 prostate; K-562 leukemia; MALME-3M melanoma; MDA-MB-231 breast; RXF 393 renal; SF-268 CNS; SF-295 CNS; SF-539 CNS; UACC-257 melanoma; M14 melanoma.
Common to all, as to assay: NCI-60 one-dose screen, 48 h (100 = growth as untreated, 0 = no growth, -100 = all killed)
What all share (conditions): 10 µM unless noted

Compounds without any hit were thinned out: in the full panel of roughly 83,000, 20% have a hit.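 Percent growth is the endpoint: 0 to 100 indicates growth inhibition (40 means 60% inhibition), 0 means no net growth, and negative values indicate cell death.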 A number with no mark means an inactive call. Active and inactive are the calls of the source. Rule for the calls: active = growth percent below 10; inactive = the rest.

As to `CC1(C)CC[C@]23CC[C@]4(C)[C@H](CC[C@@H]5[C@@]6(C)CC[C@H](N)C(C)(C)[C@@H]6CC[C@]54C)[C@H]2[C@H]1OC3`, the growth in the assay with NCI-H23 lung is 88.8%; in the assay with NCI-H226 lung, 96.6%; in the assay on NCI-H322M lung, 93.6%; in the assay with HOP-62 NSCLC, 96.1%; in the assay on NCI-H460 lung it was -34.8% (active); with HOP-92 NSCLC, 69.3%. Further, the growth is 99% in the assay with NCI-H522 lung; 24.3% in the assay on A549/ATCC NSCLC; -60.4% (active) in the assay with 786-0 renal; -40.4% (active) with COLO 205 colon; -25.2% (active) in the assay on DU-145 prostate; -31.2% (active) with K-562 leukemia. Further, the growth with MALME-3M melanoma was 109%; in the assay with MDA-MB-231 breast, 30.1%; in the assay on RXF 393 renal it was 38.1%; with SF-268 CNS it was 80.9%; in the assay with SF-295 CNS, 78%; with SF-539 CNS, 74.1%. Also, the growth with UACC-257 melanoma is 98.9%; with M14 melanoma, 82.8%.
As for `O=C(/C=C/c1cc(Cl)ccc1Cl)Nc1ncc(Cc2ccc(Cl)cc2)s1`, the growth in the assay with NCI-H23 lung is 16.7%; in the assay with NCI-H226 lung, 26.1%; in the assay on NCI-H322M lung, 33.5%; in the assay with HOP-62 NSCLC, 1.25% (active); in the assay with NCI-H460 lung it was 0.165% (active); in the assay on HOP-92 NSCLC, -10.6% (active). Moreover, the growth in the assay with NCI-H522 lung is -33.7% (active); with A549/ATCC NSCLC, 12.3%; in the assay on 786-0 renal, 0.237% (active); in the assay on COLO 205 colon it was -45.2% (active); in the assay on DU-145 prostate, 14.8%; with K-562 leukemia it was 9.62% (active). Further, the growth in the assay on MALME-3M melanoma was 49%; in the assay with MDA-MB-231 breast, 6.75% (active); with RXF 393 renal, 33.7%; in the assay on SF-268 CNS, 34.7%; in the assay on SF-295 CNS, -2.3% (active); in the assay on SF-539 CNS it was -22.6% (active). Also, the results for the growth in the assay with UACC-257 melanoma and with M14 melanoma were 49.1% and 5.98% (active), respectively.
Turning to `Cc1cc2nc(C(Cl)Cl)nc(-c3ccc(S(=O)(=O)N(C)C)cc3)n2n1`, the growth in the assay on NCI-H23 lung is 44.4%; in the assay with NCI-H226 lung, 71.8%; in the assay on NCI-H322M lung, 69.3%; in the assay with HOP-62 NSCLC, 32.8%; with NCI-H460 lung, 27.5%; in the assay on HOP-92 NSCLC it was 50%. For the same compound, the growth in the assay on NCI-H522 lung was 76.9%; with A549/ATCC NSCLC it was 37%; in the assay on 786-0 renal it was 94.5%; in the assay with COLO 205 colon, 25.2%; with DU-145 prostate, 45.1%; in the assay with K-562 leukemia, 14.1%. Moreover, the growth with MALME-3M melanoma is 17.3%; with MDA-MB-231 breast, 12.6%; in the assay with RXF 393 renal it was 59.5%; with SF-268 CNS, 67.6%; in the assay with SF-295 CNS it was 66.3%; in the assay on SF-539 CNS it was 69.4%. The results for the growth in the assay with UACC-257 melanoma and in the assay on M14 melanoma were 87% and 37.1%, respectively.
On to `Cn1cc(-c2nn3cc(-c4ccncc4)nc3s2)c2cc(Br)ccc21`, for which the growth in the assay with NCI-H23 lung is 63.1%; in the assay on NCI-H226 lung it was 83.5%; with NCI-H322M lung, 81.3%; with HOP-62 NSCLC it was 71.6%; in the assay on NCI-H460 lung, 54.9%; in the assay on HOP-92 NSCLC, -0.882% (active). Besides, the growth in the assay with NCI-H522 lung was 79.4%; in the assay on A549/ATCC NSCLC, 66.4%; in the assay on 786-0 renal, 84.6%; in the assay on COLO 205 colon, 46.5%; with DU-145 prostate, 75.1%; with K-562 leukemia it was 4.34% (active). The growth in the assay on MALME-3M melanoma is 56.8%; in the assay on MDA-MB-231 breast it was 78.5%; in the assay on RXF 393 renal, 65.4%; with SF-268 CNS, 68.8%; with SF-295 CNS, 38.5%; in the assay with SF-539 CNS, 80.4%. The values for the growth in the assay on UACC-257 melanoma and with M14 melanoma were 98.3% and 52%, respectively.
As to `CCc1cccc2c3c(sc12)C(c1ccc(F)cc1)C(C#N)=C(/N=C/c1ccc(Cl)cc1)O3` (stereo not given), the growth is 32.4% in the assay on NCI-H23 lung; 44.6% in the assay with NCI-H226 lung; 52.9% in the assay on NCI-H322M lung; 36.4% in the assay with HOP-62 NSCLC; 14.6% in the assay with NCI-H460 lung; 66.6% in the assay with HOP-92 NSCLC. The growth was -43.4% (active) with NCI-H522 lung; 31.1% in the assay on A549/ATCC NSCLC; 34.2% in the assay on 786-0 renal; -33.6% (active) in the assay on COLO 205 colon; 29% in the assay on DU-145 prostate; 10.5% in the assay on K-562 leukemia. Besides, the growth in the assay on MALME-3M melanoma was 57.2%; in the assay on MDA-MB-231 breast it was 30.3%; with RXF 393 renal, -7.19% (active); in the assay with SF-268 CNS it was 43.5%; in the assay with SF-295 CNS, 6.46% (active); with SF-539 CNS, -6.53% (active). For the same compound, the growth with UACC-257 melanoma was 69.4%; in the assay with M14 melanoma, 9.94% (active).
In the case of `CC[C@H](CC[C@@H](C)[C@H]1CC[C@H]2[C@@H]3CC(=O)C4=CC(=O)/C(=C/c5ccc([N+](=O)[O-])cc5)C[C@]4(C)[C@H]3CC[C@]12C)C(C)C`, the growth in the assay with NCI-H23 lung is 103%; with NCI-H226 lung it was 103%; in the assay on NCI-H322M lung, 103%; with HOP-62 NSCLC it was 104%; with NCI-H460 lung it was 106%; in the assay with HOP-92 NSCLC it was 114%. Further, the growth in the assay with NCI-H522 lung is 97.4%; in the assay on A549/ATCC NSCLC, 99%; with 786-0 renal it was 99%; in the assay on COLO 205 colon, 118%; with DU-145 prostate, 104%; with K-562 leukemia, 81.4%. For the same compound, the growth is 101% in the assay with MALME-3M melanoma; 98.2% with MDA-MB-231 breast; 120% with RXF 393 renal; 108% in the assay on SF-268 CNS; 97.1% in the assay on SF-295 CNS; 97.3% in the assay with SF-539 CNS. The growth was 110% in the assay with UACC-257 melanoma and 89.7% in the assay with M14 melanoma.
On to `CNC(=O)c1cc(Oc2ccc3c(c2)sc2nc(-c4ccc(N(C)C)cc4)cn23)ccn1`, for which the growth with NCI-H23 lung is 35.5%; in the assay on NCI-H226 lung, 36.2%; with NCI-H322M lung, 48.1%; in the assay on HOP-62 NSCLC, 45.4%; in the assay with NCI-H460 lung it was 8.23% (active); with HOP-92 NSCLC, 37.9%. The growth with NCI-H522 lung was 3.82% (active); in the assay with A549/ATCC NSCLC it was 23.4%; in the assay with 786-0 renal, 31%; with COLO 205 colon it was 8.9% (active); with DU-145 prostate it was 20.2%; in the assay with K-562 leukemia it was 11.8%. For the same compound, the growth in the assay on MALME-3M melanoma was 57.5%; in the assay with MDA-MB-231 breast it was 15.9%; with RXF 393 renal, 13.9%; in the assay with SF-268 CNS, 45.7%; in the assay on SF-295 CNS it was 8.54% (active); in the assay on SF-539 CNS, -14% (active). Moreover, the growth in the assay with UACC-257 melanoma was 78.8%; with M14 melanoma it was 19.1%.
